Data taken from ChEMBL document CHEMBL3988442, “University of Dundee, Small-Polar-MMV Screening Library” (2021).
The whole screen tested about 69,000 compounds, of which about 950 (1.4%) showed an effect of 50% or more. The entries come from a sample that favours strong results as a whole.

test system: Mycobacterium tuberculosis; experiment: Cornell M. t heat shock assay; type: functional, organism-based; parameters: dose or concentration left out as unconfirmed; also: in the data most compounds retested in dose-response had high values

Row | SMILES | Percent Effect [%]
1 | CNc1cc(CCNC(=O)CC(C)C)nc(-c2ccccn2)n1 | 36.61
2 | O=C(N[C@H]1CCCC[C@@H]1O)c1ccc(-c2nc3ccccc3[nH]2)cc1 | 47.47
3 | CC(=O)N1CCN(C(=O)Cc2cnc(-c3c(Cl)cccc3Cl)s2)CC1 | 3.544
4 | COCCN1C[C@H]2CC[C@@H]1CN(Cc1ccc3ccccc3n1)C2 | 46.17
5 | CCc1noc(CS(=O)(=O)Cc2nc(Cc3ccccc3)no2)n1 | -8.996
6 | Cl.O=C1CC2(CCNCC2)C(=O)N1c1cccc(F)c1 | -6.229
7 | O=C(O)C(F)(F)F.O=C1COC2(CCN(c3ncccn3)CC2)CN1 | -4.23
8 | COCC(=O)N1CCN(Cn2nc(C)c(Br)c2C)CC1 | -1.426
9 | CCn1ncc2c1C(COCC1CC1)CN(c1ccc(C)nn1)C2.O=C(O)C(F)(F)F.O=C(O)C(F)(F)F (configuration not stated) | 28.05
10 | Cc1ccc(C(=O)N2Cc3c(CN(C)C)nn(C)c3C2)cc1C.O=C(O)C(F)(F)F | -17.18
11 | CN1CCN(S(=O)(=O)c2ncn(C)c2Cl)CC1 | -34.66
12 | Cc1ccc(Nc2nccc(C3CCN(C(=O)CN)C3)n2)nc1.Cl (configuration not stated) | -1.968
13 | COc1cc2c(cc1CNC(Cc1cccs1)c1nccs1)OCCO2.Cl (configuration not stated) | 2.723
14 | Cn1ccc(-c2cc(C(=O)N3CCCCC3)c3ccccn23)n1 | 2.688
15 | COc1ccc(C)cc1CN1CCC(c2cc3ncccc3cn2)CC1.Cl | 102.1
16 | O=C1c2c(O)cc(O)cc2O[C@@H](c2ccc(O)cc2)[C@@H]1O | 53.66
17 | COc1ncccc1C(=O)N1CC[C@H]2C[C@H](c3nnc(C)[nH]3)O[C@@H]2C1.O=C(O)C(F)(F)F | -43.18
18 | Cc1ccc(CN2CCC3(C2)C(=O)N(CC2CC2)c2ccccc23)s1.O=C(O)C(F)(F)F (configuration not stated) | 22.05
19 | Cn1ccnc1CNc1c(F)cccc1-n1cccn1 | 55.71
20 | COc1ccccc1C1CCN(c2ccc3cc[nH]c3n2)CC1 | -1.592
21 | Cc1cnn(CC2CCCN2CC(=O)Nc2nc(C)cs2)c1 (configuration not stated) | 100.4
22 | O=C(O)C(F)(F)F.O=C(O)C(F)(F)F.c1ccc(N2CC[C@H](OCC3CC3)[C@@H]2Cc2cccnc2)nc1 | 14.43
23 | CC(C)CC(NCc1ccsc1)c1ccccn1 (configuration not stated) | 95.2

Row | SMILES | Percent Effect [%]
24 | Cn1cc(C(=O)N2CC[C@@H]3[C@@H]2CCN3Cc2cccc(F)c2)cn1.O=C(O)C(F)(F)F | 6.285
25 | COc1ccc2c(c1)CN(Cc1nc3ccsc3c(=O)[nH]1)CC2 | 63.99
26 | CN1CCN(c2nc(-c3cnn(C)c3)cs2)CC1 | -2.615
27 | Cc1ccc(C(=O)N2CCC3(CCCN(c4ncc(F)cn4)C3)C2)cn1.O=C(O)C(F)(F)F (configuration not stated) | 10.32
28 | CN1CCC2(CC1)CC(NC(=O)c1csnn1)c1ccccc1O2.O=C(O)C(F)(F)F (configuration not stated) | 76.95
29 | CN(C)S(=O)(=O)c1ccc(-c2nc(C#N)c(NC3CCCCC3)o2)o1 | 5.856
30 | O=C(O)C(F)(F)F.c1ccc(CN2CCc3ncnc(C4CC4)c3CC2)cc1 | -16.81
31 | C[C@]1(O)CN(Cc2ncccc2F)CC[C@@H]1Oc1cccc(F)c1 | 32.25
32 | C=C(C)COc1cccc(CNCc2nc3ccccc3c(=O)[nH]2)c1 | 22.25
33 | Cc1oncc1C(=O)N1CCc2ncnc(-c3cnn(C)c3)c2CC1.O=C(O)C(F)(F)F | -24.59
34 | COCCNc1nc(-n2nc(C)cc2C)nc2sc3c(c12)CCCC3 | 40.33
35 | CCN(CC)CCn1c(NC(=O)c2scnc2C)nc2ccccc21 | 46.93
36 | Cc1csc(NC(=O)c2cnc(C3CCNCC3)cn2)n1.Cl | -24.76
37 | CC(=O)Nc1ccc(OCc2noc(C(=O)N3CCCC3)n2)cc1 | 4.312
38 | Cc1nnc(N2CCOC(C)(C(=O)N(C)C)C2)c2ccccc12 (configuration not stated) | 0.5691
39 | CCc1noc(CNc2nc(-c3cccnc3)nc3c2CCNCC3)n1 | -6.144
40 | CCc1nnc2n1CC(CNCC1CCCC1)CC2 (configuration not stated) | -14.79
41 | Cc1cccc(CN2CCCC2c2cccc(Nc3nccs3)n2)c1 (configuration not stated) | 104
42 | O=C(NC1(c2nccs2)CCCC1)c1cc(C2CC2)on1 | 7.107
43 | CCNc1ccnc(CN2CCCC2C(=O)Nc2nccs2)c1 (configuration not stated) | 13.04
44 | COc1ccc2nnc(C(=O)NC3CCCC3)nc2c1 | 57.83
45 | c1ccc(O[C@H]2COCCN(Cc3c[nH]c4ccccc34)C2)cc1 | 78.8
46 | Cc1cc2c(=O)n3c(nc2s1)CCN(Cc1cnc(C)n1C)CC3.Cl | 0.614

Row | SMILES | Percent Effect [%]
47 | Cc1ncsc1-c1nnc(C2CCCN2C(=O)CCn2cccn2)o1 (configuration not stated) | 13.77
48 | CC(Sc1nncn1C)C(=O)NCCCOc1ccc(F)cc1 (configuration not stated) | 9.016
49 | COCCN1CCC12CCN(C(=O)c1ccc(C)nc1)C2.O=C(O)C(F)(F)F (configuration not stated) | 29.56
50 | c1ccc(Oc2cccc(OC34CCCN(CC3)C4)c2)cc1 (configuration not stated) | 91.1
51 | COc1ccc(CNC(=O)C2=NN(c3ccc(C)cc3)C(=O)CN2)cc1 | 24.03
52 | COc1c(CNC2CCCOc3ccccc32)c(C)nn1C (configuration not stated) | -2.184
53 | CCCN(CCn1c(=O)oc2ccccc21)CC1CC1 | 105
54 | COc1ccc(CN(C(=O)C2CCOCC2)c2ccncc2)cc1 | -4.775
55 | COCc1nn(C(C)C)c2c1CCN(Cc1ccoc1)C2.O=C(O)C(F)(F)F | -50.08
56 | Cc1c(C2N3C[C@]4(C)CN2C[C@](C)(C3)C4=O)[nH]c(=O)[nH]c1=O (some centres not stated) | 74.22
57 | Cc1cccc(N2CCC3(CCCN(C(=O)c4cccnc4)C3)C2)n1.O=C(O)C(F)(F)F.O=C(O)C(F)(F)F (configuration not stated) | -32.42
58 | Br.O=C(CN(C1=NCCCC1)c1ccccc1)c1ccc2c(c1)OCCO2 | -15.61
59 | Cc1noc(C2CCN(C(=O)CCNc3ncccn3)CC2)n1 | 13.08
60 | Cc1noc(NC(=O)c2ccc(F)cc2)n1 | 105.9
61 | CC1=C(C#N)C(=O)N(C)C(=O)/C1=C\C1=Cc2ccccc2OC1 | -26.04
62 | Cc1cccn2cc(CN3CCCC(c4noc(C5CC5)n4)C3)nc12 (configuration not stated) | 100.9
63 | O=C(O)C(F)(F)F.O=C1N(CC2CC2)CCC12CCCN(c1ncc(F)cn1)C2 (configuration not stated) | 23.17
64 | Cc1ccc(CNCc2c[nH]nc2C(C)(C)C)c(OC2CCOC2)c1 (configuration not stated) | 18.1
65 | Cc1nc(COCC2CN(C(N)=O)Cc3nccn3C2)cs1.O=C(O)C(F)(F)F (configuration not stated) | -0.7889
66 | CC(C)c1cc(C(=O)N2C[C@H]3CC[C@@H]2CN(Cc2cscn2)C3)no1 | 37.62
67 | CNc1cc(C)nc(N2Cc3cnn(Cc4ccc(F)cc4)c3C2)n1 | -20.76
